From PubChem
TexasRed fluor – Texas Red fluorescence interference in TRb-SRC2 counter-screen; Potency, µM (top dose mostly 106 µM), for inactives: at the top dose fluorescence change, negative = quenching; AID 1479; TRb/SRC2 Texas Red total fluorescence interference; actives 0.29% (n = 280,000); active means well fitted curve in either direction with a large enough effect; inconclusive means small, poorly fitted or top-dose-only effect
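Human TRβ ligand-binding domain (0.6 uM) and Texas Red SRC2 peptide (20 nM) in Tris buffer with 1 uM T3 and 5% DMSO were incubated with pinned compound for 5 hr at ambient temperature. Total fluorescence was computed as S + 2P (555/632 nm).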
KDM4E inh – blocks human JMJD2E demethylase activity. B2RXH2. Potency, µM (doses to about 57.1 µM), without a hit: top-dose activity change, negative = inhibition, hits mostly inhibitors. actives 1.6% (n = 230,000). AID 2147. JMJD2E catalytic domain, FDH-coupled NADH fluorescence (FDH is formaldehyde dehydrogenase);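 further: 0% = wells with enzyme and -100% = buffer wells without enzyme; nearly all actives have a fitted effect of over 50% in size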
Target sequence (B2RXH2 1-337 limits assumed): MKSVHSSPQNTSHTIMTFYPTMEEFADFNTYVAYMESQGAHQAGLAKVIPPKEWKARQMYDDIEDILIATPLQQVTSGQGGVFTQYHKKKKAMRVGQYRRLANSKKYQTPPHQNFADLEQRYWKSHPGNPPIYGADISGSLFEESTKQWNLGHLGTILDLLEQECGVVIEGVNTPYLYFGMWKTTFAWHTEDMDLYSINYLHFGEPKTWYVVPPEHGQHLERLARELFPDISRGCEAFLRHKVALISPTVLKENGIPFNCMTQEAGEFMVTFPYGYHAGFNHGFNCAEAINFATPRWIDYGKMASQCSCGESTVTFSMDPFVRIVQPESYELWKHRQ
Tau FP inhib – tau fibrillization inhibition (FP); P10636; K18 P301L tau heparin fibrillization, Alexa594 FP, 6 h; Potency, µM (series often up to 57.7 µM), for the others: top-dose activity, negative = inhibition, usual class: inhibitors; actives 0.39% (n = 280,000); AID 1468; further: nearly all actives have a fitted effect of over 55% in size
Target sequence (P10636 561-689 P618L limits assumed): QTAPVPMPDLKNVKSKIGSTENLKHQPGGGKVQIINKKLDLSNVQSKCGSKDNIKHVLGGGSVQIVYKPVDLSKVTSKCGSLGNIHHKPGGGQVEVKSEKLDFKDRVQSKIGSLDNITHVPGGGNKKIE
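Compound effects on tau fibrillization are measured by Alexa 594 fluorescence polarization (ex 555, em 632 nm). K18 P301L tau is used at 15 uM with 0.24 uM labeled tracer, and 20 uM heparin induces aggregation over 6 hr at 37 C.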
TRb SRC2 PPI – disrupts binding of human TR beta to SRC2; actives 0.065% (n = 280,000); Potency, µM (series often up to 106 µM), for the others: at the highest dose activity change, negative = inhibition, usual class: inhibitors; AID 1469; P10828; TRbeta-SRC2 peptide binding, fluorescence polarization; receptor liganded with 1 µM T3;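 further: plate controls were bound peptide for no effect and peptide without receptor for full effect; nearly all actives have a fitted effect of over 50% in size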
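Assay buffer: 20 mM Tris-HCl, 100 mM NaCl, 10% glycerol, 1 mM EDTA, 0.01% NP-40, 1 mM DTT, 1 uM T3, 5% DMSO; TRb LBD 0.6 uM, Texas Red SRC2 20 nM; FP after 5 hr.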
Tau fibril ThT – blocks human tau fibril formation measured by thioflavin T; P10636; recombinant tau K18 P301L, heparin-induced fibrillization, ThT fluorescence; Potency, µM (top dose mostly 57.4 µM), for the others: top-dose activity, negative = inhibition, usual class: inhibitors; actives 2.1% (n = 270,000); AID 1460; further: nearly all actives have a fitted effect of over 55% in size
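Tau K18 P301L fragment (15 uM unlabeled plus 0.24 uM Alexa 594-labeled) in 100 mM sodium acetate pH 7 with compound, fibrillization induced by 20 uM heparin for 6 hr at 37 C. Thioflavin T (30 uM) added, fluorescence read after 1 hr (ex 450, em 510 nm).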
Tau fluor cs – counter-screen for tau fibril formation inhibitors; tau K18 P301L Alexa594 fluorescence, heparin fibrillization; Potency, µM (top dose mostly 57.7 µM), for the others: at the highest dose activity change, negative = decrease; actives 0.93% (n = 280,000); AID 1463; further: nearly all actives have a fitted effect of over 55% in size
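Human tau K18 P301L (15 uM unlabeled, 0.24 uM Alexa 594-labeled) in 100 mM sodium acetate pH 7 with 20 uM heparin, 6 hr at 37 C. ThT 30 uM added, 1 hr ambient; Alexa 594 FP and total fluorescence read at 555/632 nm.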
* marks the source's active call; other numbers are inactive results; u = inconclusive; x = no result given; [ ] = dose if it differs, or a comment. This is a sample that favours compounds with a hit; in the whole collection about 3.5% have one here. Unless noted, the call rests on the fitted dose curve; in most records, active means well fitted curve in the direction sought with a large enough effect; inconclusive means small, poorly fitted or top-dose-only effect, or another doubt; inactive means no such curve, though single readings can be large; an effect the other way counts as inactive or inconclusive. Unless noted, on the % scale 0 is the no-effect control and ±100 the full control effect; potency means the concentration at half of the fitted maximal effect.

SMILES | TexasRed fluor | KDM4E inh | Tau FP inhib | TRb SRC2 PPI | Tau fibril ThT | Tau fluor cs
Cc1ccccc1-n1c(C)cc(/C=N/Nc2ccc([N+](=O)[O-])cn2)c1C | -1.6% | -10.0% | 3.5% | -10.4% | 4.47µM* | u
COc1cc2c3c(c1)C(C)CC(C)(C)N3C(=O)C2=O (configuration not stated) | -0.1% | 11.7% | 5.1% | 1.2% | u | -22.3%
CC(NCc1ccc(F)cc1)C(=O)NC1CCCCC1 (configuration not stated) | -0.8% | -7.1% | -20.2% | -2.7% | 31.6µM* | -21.4%
Cc1ccc(NC(=O)c2cn(-c3ccccc3)nc2-c2ccccc2)cc1 | -1.1% | x | -3.6% | -5.8% | -16.1% | -20.1%
O=C(Nc1ccc(Cl)cc1)Nc1nnc(CSCc2ccccc2Cl)s1 | -8.3% | -4.1% | u | -6.2% | u | 1.6%
Fc1cc(NC(=S)NCc2ccc(CNC(=S)Nc3ccc(Cl)c(F)c3)cc2)ccc1Cl | -0.7% | 0.4% | 3.98µM* | 0.5% | 17.0% | -23.7%
COc1ccc(-c2cc(-c3cc(C)ccc3O)[nH]n2)cc1 | 1.5% | -2.4% | u | 0.3% | u | 15.8µM*[quencher]
CCOc1ccc(S(=O)(=O)Nc2ccc(-c3ccc(OC)nn3)cc2)cc1 | -2.8% | x | -1.1% | -6.2% | u | u
CN(Cc1ccc(OC(F)F)cc1)C(=O)c1ccc2nccnc2c1 | -5.2% | -7.6% | -1.8% | 0.1% | -13.7% | -10.6%
CCOC(=O)C1=C(c2ccccc2)N=c2s/c(=C\c3cc(OC)c(OC)c(OC)c3)c(=O)n2C1c1cccs1 (configuration not stated) | 3.0% | 6.5% | -6.2% | 9.5% | -8.2% | -12.0%
CCOc1ccc(Cc2c(Cl)nc(SC)nc2N(C)C)cc1 | -4.0% | -1.8% | -15.7% | -0.9% | u | -21.3%
CCOc1ccc(C(=O)Nc2ccc(N3CCCC3)cc2)cc1 | -0.3% | -5.1% | 6.3% | -9.2% | 8.91µM* | u
Cc1ccc(OCC(=O)NCC2(N3CCN(C)CC3)CCCCC2)cc1 | 7.5% | x | -0.9% | -1.8% | -10.1% | -9.9%
O=C(N=Nc1c(O)[nH]c2ccccc12)c1cc(-c2ccc(F)cc2)n[nH]1 | -5.9% | 26.7% | -3.0% | 0.3% | 2.24µM* | -16.3%
COc1ccc(-c2nn(-c3ccccc3)cc2C(=O)O)cc1OC | -1.8% | -2.3% | 0.0% | 5.7% | 8.4% | 3.3%
Cc1ccc(S(=O)(=O)N2CCSC2c2ccco2)cc1 (configuration not stated) | -1.8% | 2.7% | 0.7% | 2.6% | -8.4% | -10.8%
Cn1c(-c2ccccc2[N+](=O)[O-])[n+](C)c2ccccc21 | 0.5% | 0.2% | -8.3% | 12.1% | -15.1% | -19.6%
COc1cccc(/C=C/C(=O)Nc2ccc3nc(N4CCN(C)CC4)cc(C)c3c2)c1OC | -12.3% | x | 8.1% | -5.5% | 5.01µM* | 8.91µM*[quencher]
O=C(CSc1nc2ccccc2o1)N/N=C/c1ccc(O)c(O)c1 | -4.3% | 11.2µM* | 1.7% | 3.1% | u | u
O=C(CSc1ncc(-c2ccc(Cl)cc2)[nH]1)Nc1ccccc1F | -0.6% | x | -4.4% | 7.2% | -22.1% | 14.1µM*[quencher]
COc1ccc(OC)c(NC(=O)c2nnn(CC(=O)Nc3ccc(C(C)C)cc3)c2N)c1 | u | x | -13.2% | -0.8% | u | 14.1µM*[quencher]
O=c1c2ccccc2nc(/C=C/c2c[nH]c3ccccc23)n1CCO | -8.0% | -17.4% | u | -5.1% | u | 20µM*[quencher]
COc1cc(C=C2C(=O)c3ccccc3C2=O)cc(OC)c1OC | -2.7% | -25.7% | -4.1% | 4.7% | 14.1µM* | -28.1%
CCCCCC1CCC(c2ccc(/C(N)=N/O)cc2)CC1 (configuration not stated) | 1.3% | -2.5% | 13.7% | 7.0% | -10.9% | -13.9%
CN(Cc1cccs1)c1ncnc2sccc12 | 3.3% | -21.7% | -3.4% | -21.8% | -17.3% | -19.1%
